The list is not random: actives were taken first. Their share in the collection is about 1.7%.
Peg3 imprint – inducers of genomic imprint erasure in mouse ES cells | mouse ES Peg3-LacZ reporter, beta-gal luminescence, 40 h | Potency, µM (series often up to 60.7 µM), for inactives: at the highest dose activity change, positive = activation, hits mostly activators | actives 0.02% (n = 110,000) | AID 1948
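Each well holds 300 Peg3LacZ-Neo (maternal) female ES cells incubated 40 h at 37C, 5% CO2. LacZ is measured by BetaGlo luminescence, with AC50 and maximum efficacy derived from dose-response curves.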
p53ts 39C kill – kills p53ts cells at the nonpermissive temperature; H1299-p53A138V viability at 39C, ATP luminescence, 24 h; Potency, µM (top dose mostly 46.1 µM), for inactives: top-dose activity change, negative = cell killing, hits mostly cytotoxic; actives 1.5% (n = 130,000); also: % is scaled to controls: 0 for no effect and ±100 for the full control effect; nearly all actives have a fitted effect of over 55% in size
p53ts 32C kill – p53ts cell cytotoxicity, permissive temperature; H1299-p53A138V at 32C, ATP luminescence viability, 24 h; Potency, µM (highest dose often 46.1 µM), for inactives: at the highest dose activity change, negative = cytotoxicity, actives largely listed as cytotoxic; actives 0.93% (n = 130,000); AID 924;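 also: 0% = DMSO and -100% = full killing by reference compound; nearly all actives have a fitted effect of over 55% in size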
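Viability by ATPlite luminescence after 24 h compound treatment (up to 46 uM) at the permissive 32C. Cells are H1299 carrying p53 A138V. Scale runs from DMSO basal to 100 uM tamoxifen as full kill; AC50 from Hill fits.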
IkB sig inh – suppresses IkB signaling in ABC-DLBCL reporter cells. ABC-DLBCL IkBa-CBG/CBR dual luciferase ratio, 4 h; response scale: scaled: untreated 0%, proteasome inhibitor 100%. Potency, µM (highest dose often 57.1 µM), without a hit: at the top dose IkBa stabilization activation. actives 0.04% (n = 110,000). AID 445; active = well fitted curve in the direction sought with a large enough effect in the signal ratio, not every such curve was filed as active; inconclusive = small, poorly fitted or top-dose-only effect, or a change in a side signal; the % refers to the signal ratio;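 also: the direction sought is a rising ratio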
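Luminescence ratio of IκBα-fused green versus native red beetle luciferase in OCI-Ly3 cells, 4 h post-doxycycline with compound; red signal alone, scaled from basal (0%) to zero light (-100%), flagged nonspecific or cytotoxic effects.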
* = called active by the depositor; ? = inconclusive; / = not tested or not shown; [ ] = dose if it differs, or a comment. Unless noted, calls follow the shape of the dose curve; as a rule, active = well fitted curve in the direction sought with a large enough effect; inconclusive = small, poorly fitted or top-dose-only effect, or another doubt; inactive = no such curve, though single readings can be large; an effect the other way counts as inactive or inconclusive. Potency is read from the fitted curve at half-maximal effect.

SMILES | Peg3 imprint | p53ts 39C kill | p53ts 32C kill | IkB sig inh
CC(C)(C)c1ccc(-c2nc(SCCCOc3ccccc3)n3[nH]c(=O)cc3n2)cc1 | -4.2%[10.9 µM] | 20µM* | 6.5% | ?
COc1cc(O)c(C(=O)/C=C/c2ccc(OC)c(O)c2)c(OC)c1 | -37.4% | 62.7% | 10µM* | /
CSc1ncnc2nc[nH]c12 | -33.4% | 31.6% | 13.8% | 1.5%
Cc1cccc(C)c1OCC(=O)Nc1nc(-c2ccc(Br)cc2)ns1 | -12.2%[10.9 µM] | -12.1% | 13.7% | ?
CN1CCN(c2ncc3nc(CCc4ccccc4)c(=O)n(Cc4ccc(F)cc4)c3n2)CC1 | / | -8.2% | -10.2% | -0.3%[11.4 µM]
CCOc1ccc(C2C(=O)N(C3CCCCC3)CC(=O)N2C2CCCC2)cc1OC (centres undefined) | -11.6%[10.9 µM] | -21.8% | 1.8% | 0.3%
O=C(Nc1ccc(C(F)(F)F)cc1)C(Cc1ccccc1)n1cccc1 (centres undefined) | -10.2%[10.9 µM] | 20µM* | -10.0% | ?
Cn1c(=O)c(-c2cc(F)cc(F)c2)nc2cnc(N3CCNCC3)nc21 | -27.5% | -23.6% | -15.1% | -1.5%[11.4 µM]
C=CC(=O)NC(C)C | 2.0% | -0.1% | -2.4%[1.84 µM] | 1.2%
O=S1(=O)C=C(Sc2nc3ccccc3s2)c2ccccc21 | -36.1% | ? | 12.6µM* | ?
COc1ccc(-c2cc(C(=O)Nc3c(C)nn(Cc4ccc(Cl)cc4)c3C)no2)cc1 | -13.4% | -20.3% | -13.6% | 0.4%
COc1cc(/C=C\C(=O)N2CCC=CC2=O)cc(OC)c1OC | -35.3%[16.8 µM] | 6.31µM* | 6.31µM* | ?
Cc1cccc(CNC(=O)Cn2nc(C)c3nn(-c4ccc(Cl)cc4)c(C)c3c2=O)c1 | -1.4%[10.9 µM] | 38.3% | -4.4% | ?
Cc1ccc(OCCSc2nc3ccc(NC(=O)COc4ccc(F)cc4)cc3s2)cc1 | -10.5%[10.9 µM] | 10µM* | -0.1% | -2.9%
CCOc1ncccc1C(=O)OCC(=O)c1cc(C)n(Cc2ccco2)c1C | -48.9% | -18.0% | 12.6µM* | ?
Cn1cc(C(=O)c2ccccc2)cc1-c1nc2ccccc2n1C | -12.8% | -7.1% | 3.4% | ?
COC(=O)COc1ccc2oc(-c3ccc(OC)cc3)cc(=O)c2c1 | -9.1%[10.9 µM] | -7.1% | -7.1% | 2.9%
O=C(NCc1cccc(Cl)c1)c1ccc(NC(=O)N2CC3CCCN3c3ccccc32)cc1 (centres undefined) | -6.7%[10.9 µM] | 4.9% | -1.8% | ?
CC[C@H](C)C(=O)O[C@@H]1CCC=C2C=C[C@H](C)[C@@H](CC[C@H]3C[C@@H](O)CC(=O)O3)[C@H]21 | / | / | / | 2.2%
CC1CCC(C(=O)O)([C@H](Br)C(=O)O)CC1 (some centres undefined) | -1.0%[10.9 µM] | -1.1%[9.22 µM] | 2.4%[9.22 µM] | 0.2%[11.4 µM]
Cc1cc(C(=O)COC(=O)c2n[nH]c3ccccc23)c(C)n1C | -64.4% | 3.16µM* | 2.51µM* | ?
Cc1ccccc1CCNC(=O)c1cc2ccccn2n1 | -16.5%[10.9 µM] | 10µM* | ? | ?
CC(C)Cc1nn2cc(-c3cccc(Br)c3)nc2s1 | -25.3%[10.9 µM] | 10µM* | 12.6µM* | ?
c1ccc(-c2noc(-c3cccc4ccccc34)n2)nc1 | -76.8% | ? | ? | ?
Cn1nnnc1SCCNCc1ccccc1OCc1ccc(Cl)cc1Cl | -14.6%[10.9 µM] | ? | -10.3% | ?
SMILES | Peg3 imprint | p53ts 39C kill | p53ts 32C kill | IkB sig inh
O=C(Nc1ccc2c(c1)nc1n2CCSC1)c1ccco1 | -45.7% | 3.16µM* | 2µM* | ?
COc1ccccc1CNC(=O)c1ccc2c(c1)N(Cc1cc(C)ccc1C)C(=O)c1ccccc1S2 | -20.4%[10.9 µM] | -8.8% | 6.8% | 1.3%
O=C1C(=O)N(Cc2ccc(Cl)c(Cl)c2)c2ccccc21 | -32.1% | 6.31µM* | ? | ?
COc1ccc(CNC(=O)CSc2nnc(C)c3c(C)n(-c4ccccc4)nc23)c(OC)c1 | -4.4%[10.9 µM] | 12.6µM* | 14.1% | ?
Cc1nnc(NC(=O)c2nc(S(=O)(=O)Cc3ccccc3)ncc2Cl)s1 | -33.8%[10.9 µM] | 15.8µM* | ? | 0.9%
Cn1cc(C(=O)N2CCN(c3cccc(C(F)(F)F)c3)CC2)c2c3ccccc3n(C)c2c1=O | -3.1%[10.9 µM] | 12.6µM* | -5.0% | ?
CCCCOC(=O)Nc1ccc(C(=O)OCCC)cc1 | -17.8% | 0.8% | 0.7% | 5.8%
CN(CCCNC(=O)c1cc2c(Cl)nc3ccccc3c2s1)Cc1ccccc1 | -7.8%[10.9 µM] | ? | 3.2% | ?

Screens from PubChem BioAssay.
